From PubChem BioAssay (Tox21)
Records with an inconclusive call do not appear. Calls of active or inactive are those of the source. Unless noted, the call rests on the fitted dose curve; in most records, active means well fitted curve in the direction sought with a large enough effect in the repeat runs; inconclusive means weak or mixed curves; inactive means no such curve, though single readings can be large; an effect the other way counts as inactive or inconclusive.

Legend:
[1] = target: Nuclear receptor subfamily 1 group I member 3 (Homo sapiens) (UniProt Q14994); assay: qHTS assay to identify small molecule agonists of the constitutive androstane receptor (CAR) signaling pathway (AID 1224839);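 further: HepG2 cells stably carrying human CAR and a CYP2B6 luciferase reporter; series mostly up to about 92 µM; nearly all actives have a fitted effect of over 15% in size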
Chain of Nuclear receptor subfamily 1 group I member 3 (Homo sapiens) (Q14994 whole entry, looked up): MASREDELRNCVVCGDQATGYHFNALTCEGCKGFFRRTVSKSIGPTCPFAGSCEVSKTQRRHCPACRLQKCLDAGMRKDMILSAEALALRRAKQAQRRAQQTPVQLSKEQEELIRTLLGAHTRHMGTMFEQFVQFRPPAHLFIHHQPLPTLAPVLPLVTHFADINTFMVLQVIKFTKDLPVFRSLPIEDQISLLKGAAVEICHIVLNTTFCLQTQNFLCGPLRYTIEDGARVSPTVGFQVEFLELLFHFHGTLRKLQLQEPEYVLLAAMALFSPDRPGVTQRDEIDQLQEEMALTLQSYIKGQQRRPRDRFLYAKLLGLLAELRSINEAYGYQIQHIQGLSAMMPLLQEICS
In short: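 Readout: firefly luciferase luminescence via ONE-Glo. System: HepG2 double-stable for hCAR and CYP2B6-2.2kb. Conditions: 15-point compound titration, PK11195 at 0.75 uM final, 24 h incubation.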

[2] = qHTS assay to identify small molecule antagonists of the estrogen related receptor signaling pathway with the pleiotropic PPARgamma coactivator (PGC) from Tox21 10K library - cell viability counter screen (AID 1224840; active means well fitted cell-killing curve with a large enough effect in the repeat runs, not every such curve was filed as active; further: nearly all actives have a fitted effect of over 40% in size)
In short: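 Seeded PGC/ERR cells (2,000/well, 6 h, 37 C/5% CO2) get compound by pin tool; 17.5 h incubation at 37 C; CellTiter-Fluor added, 30 min, fluorescence measured.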

[3] = qHTS assay to identify small molecule agonists of the hypoxia (HIF-1) signaling pathway - cell viability counter screen (AID 1224844; calls by dose curve; further: nearly all actives have a fitted effect of over 50% in size)
In short: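 HRE-bla ME-180; 0.5% dFBS; cpd 17 h, 37C, 5% CO2; CellTiter-Glo lum., 30 min RT, post-FRET read, same wells.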

[4] = qHTS assay to identify small molecule agonists of H2AX (AID 1224845; active means well fitted activation curve with a large enough effect in the signal ratio in the repeat runs, not every such curve was filed as active; the % refers to the signal ratio)
In short: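 Wild-type CHO-K1 cells plated overnight, then exposed 3 hr at 37C to compounds at 15 concentrations (0.76% DMSO). Lysed, then HTRF anti-pH2AX(S139)-cryptate/anti-H2AX-d2 detection after 24 hr at room temperature; emissions 665 and 620 nm.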

[5] = qHTS assay to identify small molecule agonists of the hypoxia (HIF-1) signaling pathway (AID 1224846; active means well fitted activation curve with a large enough effect in the signal ratio in the repeat runs, not every such curve was filed as active; the % refers to the signal ratio)
In short: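 Reporter induction in HRE-bla ME-180 cells is taken as agonism: cells sit 5 hrs after plating, receive compounds or DMSO only, incubate 17 hrs at 37C under 5% CO2, and are loaded with CCF4-AM for beta-lactamase FRET measurement.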

[6] = qHTS assay to identify small molecule agonists of H2AX - cell viability counter screen (AID 1224847; calls by dose curve; further: top concentration of the series differs between compounds; nearly all actives have a fitted effect of over 30% in size)
In short: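 For this counter screen, overnight-attached CHO-K1 cells received test compounds (15 concentrations, 0.76% DMSO final); 3 hr later at 37C, CellTiter-Glo reagent was added and luminescence recorded after 30 min at room temperature.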

[7] = qHTS RealTime-Glo MT Cell Viability Assay in HepG2 cells - 24 hour (AID 1224867); further: nearly all actives have a fitted effect of over 50% in size
In short: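 HepG2 suspension premixed with RealTime-Glo reagents is plated at 600 cells per well and left 5 h at 37 C/5% CO2. Compounds in DMSO then go in, and bioluminescence reflecting viable cell number is recorded over 40 h.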

[8] = qHTS RealTime-Glo MT Cell Viability Assay in HEK293 cells - 32 hour (AID 1224868); further: top concentration of the series differs between compounds; nearly all actives have a fitted effect of over 50% in size
In short: (§1)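 Reads taken at 0, 8, 16, 24, 32 and 40 h from the same wells. HEK293 cells (600/well) carried RealTime-Glo reagents from seeding, with compound added after a 5 h settle at 37 C.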

[9] = A CellTox Green Cytotoxicity Assay to monitor cytotoxicity in HEK293 cells - 0 hour (AID 1224869); further: nearly all actives have a fitted effect of over 50% in size
In short: (§2)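 Tox21 screen in HEK293: membrane-impermeant cyanine dye fluoresces on binding dead-cell DNA; compound pinned 5 h post-seeding, plates held at 37 C, signal read repeatedly through 40 h.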

[10] = A CellTox Green Cytotoxicity Assay to monitor cytotoxicity in HEK293 cells - 40 hour (AID 1224871); further: nearly all actives have a fitted effect of over 45% in size
In short: as §2

[11] = qHTS RealTime-Glo MT Cell Viability Assay in HEK293 cells - 16 hour (AID 1224872)
In short: as §1

[12] = qHTS RealTime-Glo MT Cell Viability Assay in HepG2 cells - 8 hour (AID 1224873); further: nearly all actives have a fitted effect of over 55% in size
In short: (§3)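 HepG2 cells mixed with RealTime-Glo MT reagents (NanoLuc plus cell-permeant prosubstrate) were seeded at 600 cells/well, incubated 5 h at 37 C/5% CO2, then pinned with compounds in DMSO; nonlytic luminescence tracked viability during 40 h treatment.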

[13] = qHTS RealTime-Glo MT Cell Viability Assay in HEK293 cells - 40 hour (AID 1224874); conditions: RealTime-Glo luminescence; max response: active compounds read low; further: nearly all actives have a fitted effect of over 50% in size
In short: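 HEK293 + NanoLuc + prosubstrate, 600 cells/well; 5 h, 37 C/5% CO2; compound 23 nL in DMSO by pintool; 37 C; luminescence read at 0, 8, 16, 24, 32 and 40 h time points.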

[14] = A CellTox Green Cytotoxicity Assay to monitor cytotoxicity in HEK293 cells - 24 hour (AID 1224875); further: series mostly up to about 77 µM; nearly all actives have a fitted effect of over 45% in size
In short: as §2

[15] = qHTS RealTime-Glo MT Cell Viability Assay in HepG2 cells - 40 hour (AID 1224870); further: nearly all actives have a fitted effect of over 50% in size
In short: as §3
On the % scale 0 is the no-effect control and ±100 the full control effect.

O=S1(=O)CCCC1
inactive: Potency [1] | outcome [2] | outcome [3] | outcome [4] | outcome [5] | Potency [6] | outcome [7] | Potency [8] | Potency [9] | Potency [10] | Potency [11] | outcome [12] | max response [13] 9.26% | Potency [14]

C1=C\CC/C=C\CC/1
inactive: Potency [1] | outcome [2] | outcome [3] | outcome [4] | Potency [6] | outcome [7] | Potency [8] | Potency [9] | outcome [15] | Potency [10] | Potency [11] | outcome [12] | max response [13] 16.6% | Potency [14]

CCC(=O)OCCC(C)CCC=C(C)C (stereo not drawn)
inactive: Potency [1] | outcome [2] | outcome [3] | outcome [4] | outcome [5] | Potency [6] | outcome [7] | Potency [8] | outcome [15] | Potency [10] | Potency [11] | outcome [12] | max response [13] -5.38%

CC(C)COC(=O)CC(C(=O)OCC(C)C)S(=O)(=O)O (stereo not drawn)
inactive: Potency [1] | outcome [2] | outcome [3] | outcome [4] | outcome [5] | outcome [7] | Potency [8] | Potency [9] | Potency [10] | Potency [11] | outcome [12] | max response [13] -3.15% | Potency [14]

CN(C)CCCNCCC#N
inactive: Potency [1] | outcome [2] | outcome [3] | outcome [4] | outcome [5] | Potency [6] | outcome [7] | Potency [8] | Potency [9] | Potency [10] | Potency [11] | max response [13] 6.65% | Potency [14]

CC(=O)OC(C)c1ccccc1 (stereo not drawn)
inactive: Potency [1] | outcome [2] | outcome [3] | outcome [4] | Potency [6] | outcome [7] | Potency [8] | Potency [9] | outcome [15] | Potency [10] | Potency [11] | outcome [12] | max response [13] 0.769% | Potency [14]

CO[Si](CCCCl)(OC)OC
inactive: Potency [1] | outcome [2] | outcome [3] | outcome [4] | outcome [5] | outcome [7] | Potency [8] | Potency [9] | outcome [15] | Potency [10] | Potency [11] | outcome [12] | max response [13] 28.4% | Potency [14]

C[Si]1(C)N[Si](C)(C)N[Si](C)(C)N1
inactive: Potency [1] | outcome [2] | outcome [3] | outcome [4] | outcome [5] | Potency [6] | outcome [7] | Potency [8] | Potency [9] | Potency [10] | Potency [11] | outcome [12] | max response [13] 16.3% | Potency [14]

CCCCCCCCCCCCC1CO1 (stereo not drawn)
inactive: Potency [1] | outcome [2] | outcome [3] | outcome [4] | Potency [6] | outcome [7] | Potency [8] | Potency [9] | outcome [15] | Potency [10] | Potency [11] | outcome [12] | max response [13] -5.34% | Potency [14]
